Assay outcomes (PubChem)
Shown are actives, neighbours in structure and some others; about 3.8% of the full set was active somewhere.
Yeast superoxide: reduction of superoxide in aged yeast, primary screen, HTS; 330,000 compounds, 0.18% hits; S. cerevisiae aged cells, superoxide DHE fluorescence; active compounds read low; superoxide response (% of plate mean), % at 10 µM;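 active = superoxide response under a set limit, about three screen SD below normal, cut at about 65% in these data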;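 also: yeast aged for seven days with compound at 30 °C before DHE staining; 100% = average MFI of all compound-treated wells on the plate with controls excluded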
TIM10 inh: growth inhibitors of isogenic TIM10 control yeast, primary screen, counter-screen for tim10-1 yeast inhibitor project, luminescence, uHTS. AID 463195, 2010. 330,000 compounds, 1.4% hits. inhibition, % at 10 µM. S. cerevisiae TIM10 strain growth, BacTiter-Glo luminescence, 24 h;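 active = inhibition of 40% or more at the single tested concentration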;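 also: wild-type TIM10 isogenic control strain grown at permissive 25 °C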
NLRP3 yeast inh: NALP3 inflammasome inhibitors in reconstituted yeast, primary screen, luminescence, uHTS | AID 2825, 2010 | Yeast reconstituted NLRP3/ASC/caspase-1, beta-gal luminescence, 24 h | 330,000 compounds, 0.39% hits | inhibition, % at 10 µM;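 active = inhibition of 50% or more; inactive = inhibition below 50%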;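 also: plate controls were induced DMSO wells for no effect and uninduced yeast grown without galactose for full effect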
tim10-1 inh: growth inhibitors of tim10-1 mutant yeast, primary screen, luminescence, uHTS; AID 463190, 2010; 330,000 compounds, 2.2% hits; inhibition, % at 20 µM; S. cerevisiae tim10-1 ts strain growth, BacTiter-Glo, 24 h;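 active = inhibition of at least 40%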;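 also: mutant grown at 25 °C; 0% = DMSO wells with yeast and 100% = wells holding no yeast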
tim23-1 inh: growth inhibitors of tim23-1 mutant yeast, primary screen, luminescence, uHTS; inhibition, % at 20 µM; S. cerevisiae tim23-1 growth, BacTiter-Glo luminescence, 24 h; 330,000 compounds, 1.3% hits;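 active = growth inhibition of the mutant yeast at or above 50%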;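 also: temperature-sensitive mutant grown at 25 °C; plate controls were DMSO-treated mutant yeast for no effect and medium wells lacking yeast for full effect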
tim10-1 confirm: growth inhibitors of tim10-1 mutant yeast, confirmation, single concentration, luminescence, S. cerevisiae. shares compounds with tim10-1 inh. S. cerevisiae tim10-1 ts strain growth, BacTiter-Glo, 24 h. inhibition, % at 20 µM. 7,400 compounds, 56% hits;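 active = inhibition of yeast growth at or above a set limit in either of two repeat tests at 20 µM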;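 also: tim10-1 mutant grown at permissive 25 °C to find synthetic lethal compounds; 0% = DMSO yeast wells and 100% = medium wells without yeast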
TIM10 conf: growth inhibitors of wild-type TIM10 yeast, confirmation, counter-screen for tim10-1 synthetic lethality project, single concentration, luminescence, S. cerevisiae. shares compounds with TIM10 inh. S. cerevisiae tim10 strain growth, BacTiter-Glo luminescence, 24 h. inhibition, % at 10 µM. 4,600 compounds, 63% hits. AID 463215, 2010;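 active = inhibition of yeast growth at or above a set limit in either of two replicates at 10 µM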;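 also: this counterscreen used the strain with wild-type TIM10; 0% = yeast with DMSO and 100% = medium wells lacking yeast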
tim23-1 confirm: tim23-1 mutant yeast growth inhibitors, confirmation, luminescence, single concentration; S. cerevisiae tim23-1 growth, BacTiter-Glo luminescence, 24 h; AID 463218, 2010; inhibition, % at 20 µM; shares compounds with tim23-1 inh; 4,400 compounds, 83% hits;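 active = inhibition above about 39% in either of two replicate wells at 20 µM, limit read from the data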;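 also: temperature-sensitive tim23-1 mutant grown at 25 °C; 0% = DMSO wells with yeast and 100% = medium wells without yeast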
The depositor's hits bear a star; . = no result shown.

SMILES | Yeast superoxide | TIM10 inh | NLRP3 yeast inh | tim10-1 inh | tim23-1 inh | tim10-1 confirm | TIM10 conf | tim23-1 confirm
N#C/C(=C\c1ccncc1)c1nc2ccccc2o1 | 89.4 | 41.5* | 5.4 | 56.0* | 71.6* | 43.3* | 33.5* | 60.9*
COC(C[C@H](O)C[C@H](O)COCc1ccccc1)OC | . | 2.9 | 2.2 | 6.9 | 8.0 | . | . | .
N/C(=N\OC(=O)C1CC1)c1ccc([N+](=O)[O-])s1 | 133.4 | 16.8 | 8.8 | 8.8 | 26.9 | . | . | .
CSc1n[nH]c2nc3c(c(=O)n12)C1(CCCC1)Cc1ccccc1-3 | 98.0 | 38.9 | -46.4 | 47.9* | 52.7* | 50.7* | . | 55.1*
CC(C)(C)[C@H]1C=C(C(=O)N2CCN(Cc3ccc4c(c3)OCO4)CC2)O[C@@H](OCc2ccc(CO)cc2)C1 | . | -0.6 | 9.4 | 29.4 | -12.7 | . | . | .
O=C(CN1C(=O)COc2ccc(S(=O)(=O)N3CCOCC3)cc21)NCc1ccccn1 | 93.7 | 6.3 | 5.5 | 0.7 | 7.8 | . | . | .
CN(C)S(=O)(=O)c1ccc(Cl)c(NC(=O)CN2CCc3ccccc3C2)c1 | 95.9 | -16.6 | 14.4 | 16.4 | 13.5 | . | . | .
O=C(NC(=S)Nc1ccccc1N1CCCC1)c1ccccc1Br | 93.5 | 39.0 | 17.7 | 41.1* | 61.3* | 7.8 | . | 42.8*
CC(C)N1C2OC(C3OC4C(O3)N(C(C)C)S(=O)(=O)N4C(C)C)OC2N(C(C)C)S1(=O)=O (stereo unspecified) | 107.0 | 89.4* | 1.3 | 60.4* | 54.8* | 71.2* | 87.7* | 29.0
Cc1cc2n(n1)C(c1c[nH]c3ccccc13)Nc1ccccc1-2 (stereo unspecified) | 98.2 | 40.1* | 19.2 | 60.2* | 70.5* | 33.6* | 33.2* | -23.1
CN(C)NC(=S)NC(=O)C12CC3CC(CC(C3)C1)C2 | 90.5 | 27.5 | -2.3 | 34.0 | 3.3 | . | . | .
O=C(CSCc1ccccc1Br)N/N=C/c1ccc2c(c1)OCO2 | 114.1 | 32.8 | 12.1 | 50.8* | 59.8* | 45.7* | . | 49.5*
CCN1/C(=C/c2ccc3cccc(C)c3[n+]2CC)Sc2ccccc21 | 133.8 | 76.8* | 6.3 | 63.6* | 68.1* | 73.7* | 79.3* | 72.3*
CCC(CC)c1nnc(NC(=O)C2COc3ccccc3O2)s1 (stereo unspecified) | 88.9 | 37.4 | 13.3 | 47.4* | 50.3* | 45.5* | . | 52.5*
CCN(C[C@H]1N[C@@](CC)(C(=O)OC)[C@H]2C(=O)N(C)C(=O)[C@@H]12)S(=O)(=O)c1ccc(OC)cc1 | 106.6 | -0.4 | 12.5 | -6.9 | -7.0 | . | . | .
CCCCC(=O)Nc1cccc2c1C(=O)N(c1ccccc1)C2=O | 94.6 | 43.3* | 3.1 | 32.0 | 50.2* | . | 39.8* | 51.7*
CCSc1nnc(-c2ccc(C)cc2)c2ccccc12 | 91.4 | 43.8* | 35.3 | 55.4* | 64.2* | 48.7* | 9.0 | 70.2*
Cc1[nH]c2ccccc2c1N=Nc1ccc(F)cc1 | 93.9 | 29.8 | 14.0 | 62.7* | 70.2* | 29.5 | . | -87.8
Cc1ccc2c(c1)N=C(c1ccccc1)CC(C(Cl)Cl)=N2 | 96.9 | 59.8* | 24.6 | 60.0* | 74.2* | 48.0* | 55.8* | 67.3*
C[C@]12c3[nH]c4cc(-c5ccco5)ccc4c3CCN1C(=O)[C@@H](CC(=O)NCCCn1ccnc1)C[C@@H]2C(=O)N1CCOCC1 | 109.0 | 1.1 | . | 2.3 | 24.1 | . | . | .
O=C(Oc1oc(-c2ccco2)nc1C=Nc1ccccc1)c1ccoc1 | 101.8 | -2.1 | -2.0 | 18.4 | 10.2 | . | . | .
NS(=O)(=O)c1ccc(CCNC(=O)C(=O)c2cn(CC(=O)N3CCOCC3)c3ccccc23)cc1 | 99.5 | 2.3 | 6.6 | -9.6 | -8.8 | . | . | .
Cc1ccc(N(C)C(=O)c2ccc3c(Cl)c4c(nc3c2)CCC4)cc1C | 103.3 | 20.8 | 11.7 | 41.1* | 55.0* | 34.8* | . | 55.8*
O=C1/C(=C/c2ccc(O)cc2)COc2ccccc21 | 100.8 | 46.3* | 49.1 | 39.3 | 77.6* | . | 35.8* | 49.9*
CCOc1ccc(OCCCC(=O)N2CCN(S(=O)(=O)c3ccc(Cl)cc3)CC2)cc1 | 96.8 | -2.2 | 6.9 | 0.9 | 1.7 | . | . | .
SMILES | Yeast superoxide | TIM10 inh | NLRP3 yeast inh | tim10-1 inh | tim23-1 inh | tim10-1 confirm | TIM10 conf | tim23-1 confirm
Cc1onc(-c2c(F)cccc2Cl)c1C(=O)N=C(N)N1CC(C)OC(C)C1 (stereo unspecified) | 86.5 | 5.4 | 16.2 | 6.7 | -3.0 | . | . | .
O=C1C(SCCO)=C(SCCO)C(=O)c2ccccc21 | 107.2 | 52.1* | 32.4 | 85.6* | 79.9* | 92.8* | 38.0* | 75.4*
CN(C)c1ccc(N=Nc2nc3ccccc3n2C)cc1 | 86.8 | 81.9* | 36.5 | 64.6* | 86.5* | 74.2* | 73.2* | 82.2*
Cc1cc(N2CCN(c3nc(-c4ccccc4)cs3)CC2)c2ccccc2n1 | 98.3 | 15.3 | -0.8 | 51.4* | 63.4* | 42.0* | . | 52.0*
Cc1ccccc1CC(=O)c1ccc(O)c(C)c1O | 111.8 | 31.4 | -3.8 | 49.1* | 61.3* | 45.5* | . | 65.5*
CC(C)OC(=O)c1sc2nc(-c3ccccc3)ccc2c1N | 112.1 | -1.1 | 24.6 | 33.7 | 19.1 | . | . | .
NS(=O)(=O)c1ccc(N2N=C(c3ccccc3)CC2c2ccc(F)cc2)cc1 (stereo unspecified) | 108.7 | 8.2 | 7.5 | 26.3 | 18.2 | . | . | .
O=C1Nc2ccccc2/C1=N\N=C\C1=C(N2CCOCC2)C(=C\c2ccccc2)/CC1 | 111.0 | 46.5* | -5.6 | 61.2* | 58.5* | 51.7* | 36.1* | 50.6*
Cn1c(CC(=O)Nc2ccc(Cl)c(Cl)c2)n[nH]c1=S | 108.7 | -4.9 | 11.8 | -2.5 | 1.0 | . | . | .
CCSc1ccccc1C(=O)n1nnc2ccccc21 | 87.4 | 39.4 | -23.4 | 54.6* | 58.6* | 48.9* | . | 70.3*
Cc1ccc(-c2cc(-c3ccccc3[N+](=O)[O-])[nH]n2)c(O)c1 | 103.9 | 43.6* | 10.2 | 51.5* | 59.9* | 41.8* | 31.1* | 66.5*
Cc1ccccc1/C=C1\C(=O)Nc2ccc(F)cc21 | 106.4 | 25.8 | 32.6 | 43.6* | 53.0* | 38.0* | . | 60.8*
COc1ccc(C(=O)c2coc3c2C(=O)C(=O)c2ccccc2-3)cc1 | 110.3 | 94.4* | 24.6 | 94.5* | 85.2* | 92.9* | 96.5* | 92.7*
O=C(O)C(O)C(O)c1nc2ccccc2[nH]1 (stereo unspecified) | 102.4 | -9.1 | 2.4 | -13.8 | 13.1 | . | . | .
CC1Cc2ccccc2N1C(=O)CCS(=O)(=O)c1cccs1 (stereo unspecified) | 99.8 | 17.2 | 5.8 | 8.3 | 23.7 | . | . | .
